The values that follow come from ChEMBL document CHEMBL3988442, “University of Dundee, Small-Polar-MMV Screening Library” (2021).

In all, about 48,000 compounds went through this assay and about 13,000 (27%) showed an effect of 50% or more. The list shows a part of the results.

In the test the test system is Wolbachia pipientis. Briefly: Anti-Wolbachia Cell-Based Screen. Also noted: scale not given: in the data most compounds retested in dose-response had high values. The note with it: 5 µM. Format: functional.
In the case of `O=C(c1cncc(N2CCC3(CCCNC3)C2)n1)N1CCCC1` (stereo not drawn), the “Percent Effect” value is 43.3%.
Turning to `COC(=O)c1cc(OCC2CCC2)cc(C(=O)N[C@@H]2CNCC[C@H]2O)c1`, the “Percent Effect” value was 8.764%.
In the case of `CC[C@@]1(O)CCN(C(=O)c2ccc(CN3CCCCCC3)cc2)C[C@H]1O` it was -35.93%; in that of `Cc1ccn(-c2ccc(N3CCN(Cc4ccccn4)CC3)nn2)n1`, -3.971%; in that of `O=C(c1ccc(Br)o1)N1CCCCC1Cn1cccn1` (stereo not drawn), 0.8504%.
For the compound `CC(=O)NCc1nnc2n1CCN(Cc1cccs1)C2.O=C(O)C(F)(F)F`, the “Percent Effect” value is -7.249%.
With `Cc1c(NCC(C)(C)C)cccc1C(=O)N(C)Cc1ncnn1C`, the “Percent Effect” value was determined as 4.357%.
In the case of `O=c1ccc2c(n1Cc1ccncc1)CCN(C1CCOC1)CC2` (stereo not drawn) it was 8.67%.
Turning to `c1cnc(-c2nc(CN3CCCC(Cn4cncn4)C3)cs2)nc1` (stereo not drawn), the “Percent Effect” value was 1.551%.
In the case of `O=C(c1cccc2c1OCO2)N1CCCC(n2ccnc2)C1` (stereo not drawn), the “Percent Effect” value was 115.9%.
Turning to `Cc1ccc(-n2cc(CN3CCN(C)[C@@H]4CS(=O)(=O)C[C@@H]43)cn2)cc1`, the “Percent Effect” value is reported as 6.274%.
`Cc1ccccc1-c1noc(CN2CCn3c(nnc3C3CC3)C2)n1`: the “Percent Effect” value is listed as 9.498%.
In the case of `C[C@@H](NCc1cccc(Cl)c1)c1onc(-c2ccc(F)cc2)c1C(=O)O.Cl` it was -9.594%; in that of `COc1ccc(CN2CCC(c3cc(O)nc(C)n3)C2)c(F)c1` (stereo not drawn), 113.4%; in that of `Cc1nc2n(n1)CC(NCc1nnc(C(C)(C)C)o1)CC2` (stereo not drawn), -15.95%.
As to `O=C1NCCCC12CCN(Cc1ccc(SC3CCCCC3)o1)C2` (stereo not drawn), the “Percent Effect” value was 4.336%.
To `CS(=O)(=O)NC1CCN(C(=O)CCC2CCCO2)CC1` (stereo not drawn) belongs 10.42%; to `CCn1c(C2CCCN2Cc2noc(C(C)(C)C)n2)nc2ccccc21` (stereo not drawn), 117.3%; to `CC1=C(C(=O)N(C)Cc2n[nH]c3c2CCCCC3)C(C)NC(=O)N1` (stereo not drawn), 97.58%.
In the case of `CNC(=O)COc1ccc(CNCc2ccc(F)cc2F)cc1` it was -7.839%; in that of `O=C(c1cnn(-c2ccccc2F)c1)N1CCN(CCO)CC1`, -7.046%; in that of `CN(C)C(=O)CN1CC[C@]2(CN(CC3CC3)C[C@H]2c2ccccc2)C1=O.O=C(O)C(F)(F)F`, 97.34%.
As to `Cn1cc(Nc2cccc(C(=O)N(CC(N)=O)C3CCCC3)c2)cn1`, the “Percent Effect” value turned out to be 6.719%.
Turning to `CN(Cc1ccc([S+](C)[O-])cc1)c1ccc(C(F)(F)F)cn1` (stereo not drawn), the “Percent Effect” value is -27.71%.
Take `CC(C)(N)C(=O)N1CCCC(c2cncc(Oc3cccnc3)n2)C1` (stereo not drawn): the “Percent Effect” value is given as 102.7%.
In the case of `NC(=O)NCC(=O)N1CCC(c2cc(-c3ccccc3Cl)n[nH]2)CC1` it was 9.084%; in that of `Cn1cnc(S(=O)(=O)N2CCCC2)c1Cl`, -6.345%.
In the case of `O=C(O)c1ncccc1OCC(F)(F)F` it was 2.885%; in that of `O=C(NC1CCCCC1)c1cc(Br)cnc1N1CCCCC1`, 116.3%; in that of `Cc1ccc(NC2CCN(C(=O)c3ccnc(N(C)C)c3)CC2)nn1`, 106.8%.
In the case of `COc1ccccc1C(C)CC(=O)N1CC[C@H](O)C1` (stereo partly drawn), the “Percent Effect” value is recorded as 18.86%.
To `CSCCC(=O)N1CCc2c(ncnc2N2CCOCC2)C1` belongs -13.57%; to `CC(C)c1noc(CCCC(=O)NC(C)c2nnc3n2CCC3)n1` (stereo not drawn), -3.557%; to `Cc1oc(-c2ccco2)nc1CN1CCc2cnc(C(C)C)nc2C1`, 92.73%.
Consider `Cc1ccc(CN2CC[C@H]3[C@H](CC(Cn4cccn4)N3C)C2)s1.O=C(O)C(F)(F)F.O=C(O)C(F)(F)F.O=C(O)C(F)(F)F` (stereo partly drawn), for which the “Percent Effect” value worked out at 96%.
To `O=S(=O)(NCc1ccccc1Cn1cncn1)C1CCCC1` belongs 4.456%.
`COc1ccccc1CN1CC(OC)CN(C(=O)OCC(C)C)CC1=O` (stereo not drawn): the “Percent Effect” value is given as 116.7%.
To `Cc1noc(C)c1CNC(=O)N1Cc2ccccc2N(C)CC1C` (stereo not drawn) belongs 7.877%.
To `O=C(c1ccc(NC2CC2)nc1)N1CCC(Nc2cccnn2)CC1` belongs 118.5%; to `CCCC(O)CN1CCC(=O)N(C)Cc2cc(F)ccc21` (stereo not drawn), 92.66%.
On to `CN(Cc1noc2c1CCCC2)C(=O)C1Cc2ccccc2CN1C` (stereo not drawn), for which the “Percent Effect” value is given as 9.151%.
To `Cc1ccccc1C(C#N)NC(=O)CCCOc1cccnc1` (stereo not drawn) belongs 81.76%.
To `COCCNC(=O)c1cc2c(s1)CCN2S(C)(=O)=O` belongs 90.75%; to `Cc1cccc(CN2CCc3c(nc(N4CCC(C)CC4)[nH]c3=O)C2)n1`, -8.966%; to `O=C(O)C(F)(F)F.O=C(c1ccncc1)N1CCc2ncnc(C3CC3)c2CC1`, -7.83%.
In the case of `CC(=O)N1CCCCC1c1nnc2n1CCNC2` (stereo not drawn) it was 131%; in that of `COCCC(=O)NCCn1nc(C2CCNC2)c2cccnc21.Cl` (stereo not drawn), 104.9%; in that of `CN(Cc1nc(C2CC2)no1)C(=O)C1COc2ccccc2C1` (stereo not drawn), 29.53%.
Consider `Cc1ncc2c(n1)CN(Cc1nc(-c3ccco3)oc1C)CC2`, for which the “Percent Effect” value is 105%.
To `Cc1noc(CSc2ccc(C(F)(F)F)cn2)n1` belongs -11.43%; to `COc1ccccc1NCC(=O)Nc1cnn(Cc2ccccn2)c1`, -4.871%.
In the case of `COc1cc(Br)c(S(=O)(=O)NC(=O)C(C)OC)cc1OC` (stereo not drawn) it was 2.536%; in that of `COCCOc1ccc(NC(=O)C2CCC2)cn1`, -0.09217%.
Regarding `CS(=O)(=O)N1CCCn2nc(CNc3cc(C#N)ccn3)cc2C1`, the “Percent Effect” value was 9.255%.
Take `CC(C)N1[C@H](CN2CCCC2)C[C@@H]2CN(Cc3ccoc3)CC[C@@H]21.O=C(O)C(F)(F)F.O=C(O)C(F)(F)F.O=C(O)C(F)(F)F`: the “Percent Effect” value is on record as -12.2%.
To `Cn1cncc1CNC1CC2(CCN(S(C)(=O)=O)CC2)c2ccccc21.O=C(O)C(F)(F)F` (stereo not drawn) belongs -9.896%; to `Cc1nc(COCc2nc3c(o2)CN(C(=O)c2ccoc2)C3)cs1`, 0.193%.
To `Cc1ncc2c(n1)CN(CC1CCCCO1)CC2` (stereo not drawn) belongs 1.379%; to `Cc1cnc(C)c(N2CCN(CCCc3ccncc3)CC2)n1`, -5.646%.
In the case of `Cc1nc(CC(=O)N2CCC(c3ccn4nccc4n3)CC2)cs1` it was 100.2%; in that of `Cc1cnc(C(=O)N(CCN(C)C)Cc2ccc(Cl)cc2)cn1`, 18.7%; in that of `COC[C@@]12CCO[C@@H]1CCN(Cc1ccccc1F)C2.O=C(O)C(F)(F)F`, -5.713%.
As for `CC(SCCS(C)(=O)=O)c1nc(Cc2ccc(F)cc2)no1` (stereo not drawn), the “Percent Effect” value is given as -13.13%.
As for `Cc1cn2c(=O)c(-c3ccnc(N[C@@H]4CCOC4)n3)cnc2s1`, the “Percent Effect” value is recorded as 101%.
With `CC(CCc1cccn1C)NC(=O)Nc1cccn(C)c1=O` (stereo not drawn), the “Percent Effect” value was -4.481%.
Consider `CC(C)(C)NC(=O)c1cnc2n1CCCC2`, for which the “Percent Effect” value is -4.757%.
In the case of `CCCc1nnc(N(C)CC2CCN(CC(C)C)CC2)o1` it was -8.883%; in that of `O=C(NCCOc1ncc(Cl)cc1Cl)c1ccncc1`, -15.07%; in that of `c1ccc2c(Cc3nnc([C@H]4CCN(C5CCCCC5)C4)o3)c[nH]c2c1`, 3.447%.
To `Cc1cccc2nc(CSCC(=O)Nc3nnc(C(C)C)s3)cc(=O)n12` belongs 122.4%; to `CC(C)=CCN1CCN(S(=O)(=O)c2cn(C)cn2)[C@H]2CS(=O)(=O)C[C@H]21`, -6.169%; to `CCC(CC)(CNC(C)=O)NC(C)c1ccccc1` (stereo not drawn), 1.082%.
As for `CC(C)(C)n1nc(C2CC2)cc1C(=O)NCC1(C(N)=O)CCOCC1`, the “Percent Effect” value is given as 3.596%.
